According to PubChem BioAssay (NCATS):
Records with an inconclusive call do not appear. Active and inactive are the calls of the source. Unless noted, the call rests on the fitted dose curve; in most records, active means well fitted curve in either direction with a large enough effect (not every such curve was filed as active); inconclusive means small, poorly fitted or top-dose-only effect, or another doubt; inactive means flat fitted curve, though single readings scatter.

Columns and labels:
[1] = AP1 Signaling Pathway (AID 357); details: ME-180 AP-1-bla reporter, EGF-induced, beta-lactamase ratio, 5 h; at 17.2 µM (top of the series) unless noted;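 further: ME-180 reporter cells stimulated with EGF at its EC50 level; on the % scale 0 is the no-effect control and ±100 the full control effect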
Summary of the method: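 Beta-lactamase reporter under AP-1 response element, ME-180 background. Stimulus: EC50 EGF. Compound exposure 5 h, 37 °C. Detection: CCF4, 2.5 h RT, 460/530 nm. Values: AC50 from titration.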

[2] = NFAT Signaling Pathway (AID 444); details: Jurkat NFAT-bla M1, carbachol, beta-lactamase ratio, 5 h; at 17.2 µM (top of the series) unless noted;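 further: carbachol stimulus at about its EC50 of 1 µM final; on the % scale 0 is the no-effect control and ±100 the full control effect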
Summary of the method: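 Read-out: CCF4 FRET ratio (460 nm/530 nm) after 1 h RT dye loading, used for %activity and AC50 from titration series. Cells: Jurkat NFAT-β-lactamase/M1 line, treated with compound plus 1 uM carbachol for 5 h, 37 °C.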

[3] = Stat Signaling Pathway (AID 446); details: ME-180 SIE beta-lactamase reporter, IL-6 stimulated, 5 h; at 17.2 µM (top of the series) unless noted;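 further: ME-180 cervical cancer cells given 40 pM IL-6 alongside compound; SIE-controlled beta-lactamase reporter measured as 460/530 nm FRET emission ratio; on the % scale 0 is the no-effect control and ±100 the full control effect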
Summary of the method: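 ME-180 cells carrying a SIE-driven beta-lactamase reporter are stimulated with 40 pM IL-6 for 5 h at 37C in the presence of compound. The 460/530 nm FRET substrate ratio is read after 2.5 h at RT. Data are normalised to 300 pM IL-6 and to 125 nM JAK inhibitor controls.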

[4] = target: Glucocorticoid receptor (Homo sapiens) (UniProt P04150); assay: GR-GFP Redistribution (AID 450;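 active means compounds whose dose series gives a full or clear partial fitted curve of increased nuclear translocation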; further: potency means the concentration at half of the fitted maximal effect)
Glucocorticoid receptor (Homo sapiens), sequence (P04150 whole entry, looked up, the tested form may be a part): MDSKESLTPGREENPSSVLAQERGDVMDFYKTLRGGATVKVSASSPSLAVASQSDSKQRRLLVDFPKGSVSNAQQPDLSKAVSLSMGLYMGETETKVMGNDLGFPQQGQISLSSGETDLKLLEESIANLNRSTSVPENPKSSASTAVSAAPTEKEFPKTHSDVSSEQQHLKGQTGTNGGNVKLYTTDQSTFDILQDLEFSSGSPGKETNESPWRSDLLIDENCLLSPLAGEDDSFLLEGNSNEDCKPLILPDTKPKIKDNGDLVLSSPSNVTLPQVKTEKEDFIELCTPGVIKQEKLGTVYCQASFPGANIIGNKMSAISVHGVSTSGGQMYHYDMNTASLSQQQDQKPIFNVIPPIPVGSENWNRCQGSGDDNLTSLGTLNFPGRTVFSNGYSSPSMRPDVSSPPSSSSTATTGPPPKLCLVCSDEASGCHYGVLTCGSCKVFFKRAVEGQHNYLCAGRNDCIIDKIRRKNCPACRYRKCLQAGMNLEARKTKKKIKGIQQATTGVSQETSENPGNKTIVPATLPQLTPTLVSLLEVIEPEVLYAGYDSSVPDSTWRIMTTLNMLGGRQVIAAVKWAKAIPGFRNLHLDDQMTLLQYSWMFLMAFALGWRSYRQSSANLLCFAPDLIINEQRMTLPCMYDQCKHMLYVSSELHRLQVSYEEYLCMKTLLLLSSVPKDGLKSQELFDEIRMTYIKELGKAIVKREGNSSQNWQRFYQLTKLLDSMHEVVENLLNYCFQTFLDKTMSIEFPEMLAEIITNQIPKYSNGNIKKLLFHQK

[5] = target: Glucocorticoid receptor (Homo sapiens) (UniProt P04150); assay: GR-EFC Redistribution (AID 451; calls by dose curve; further: potency means the concentration at half of the fitted maximal effect); details: CHO-K1 GR-EFC translocation, beta-gal luminescence, 2 h
Summary of the method: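 Translocation of GR-ED fusion to nuclear EA restores b-gal, read by luminescence after 1 h room-temperature detection. Engineered CHO-K1 biosensor cells, 1,000/well, exposed 2 h at 37 C to titrations up to 46 uM final.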

[6] = target: Mitogen-activated protein kinase 10 (Mus musculus) (UniProt Q61831); assay: JNK3 AlphaScreen Assay (AID 530);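 further: kinase came from lysate of stimulated human HepG2 cells; signal reports phosphorylation of biotinylated GST-cJun 1-79 at Ser73 with 10 µM ATP; on the % scale 0 is the no-effect control and ±100 the full control effect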
Summary of the method: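 Compound titrations were preincubated 15 minutes at room temperature with substrate, antibody and pre-activated JNK3-containing HepG2 lysate. Reactions were started with 10 uM ATP and stopped with EDTA-containing bead buffer for AlphaScreen detection.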

[7] = target: 3',5'-cyclic-AMP phosphodiesterase 4B (Homo sapiens) (UniProt Q07343); assay: qHTS Assay for Inhibitors of PDE-IV (AID 607; active means well fitted activation curve with a large enough effect in the main read-out, with a control signal flat, not every such curve was filed as active; further: % of control where 0% means no effect)
3',5'-cyclic-AMP phosphodiesterase 4B (Homo sapiens), sequence (Q07343 whole entry, looked up): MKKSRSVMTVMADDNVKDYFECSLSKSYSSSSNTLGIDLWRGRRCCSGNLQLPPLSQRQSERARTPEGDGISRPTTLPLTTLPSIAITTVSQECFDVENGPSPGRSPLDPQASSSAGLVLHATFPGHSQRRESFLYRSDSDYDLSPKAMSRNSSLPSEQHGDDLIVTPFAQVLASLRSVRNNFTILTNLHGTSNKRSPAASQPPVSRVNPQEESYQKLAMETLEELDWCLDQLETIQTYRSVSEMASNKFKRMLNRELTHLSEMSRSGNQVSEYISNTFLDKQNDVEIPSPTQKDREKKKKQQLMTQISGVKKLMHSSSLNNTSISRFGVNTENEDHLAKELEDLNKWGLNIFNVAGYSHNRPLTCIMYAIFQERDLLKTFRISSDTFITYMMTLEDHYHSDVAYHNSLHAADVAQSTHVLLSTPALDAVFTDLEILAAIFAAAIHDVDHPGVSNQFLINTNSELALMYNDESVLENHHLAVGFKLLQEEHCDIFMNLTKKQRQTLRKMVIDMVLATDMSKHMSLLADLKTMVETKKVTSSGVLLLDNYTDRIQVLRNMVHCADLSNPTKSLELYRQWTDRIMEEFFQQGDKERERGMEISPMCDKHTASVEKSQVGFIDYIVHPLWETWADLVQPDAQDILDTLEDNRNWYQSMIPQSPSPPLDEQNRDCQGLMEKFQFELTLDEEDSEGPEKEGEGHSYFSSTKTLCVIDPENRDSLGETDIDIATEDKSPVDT
Summary of the method: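 HEK293 ACTOne cells with CNG channel (1000/well), endogenous PDE4; membrane potential dye, compounds up to 22.9 uM final. Fluorescence Ex 535/Em 590; RO 20-1724 (100 uM final) as reference.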

[8] = target: Guanine nucleotide-binding protein G(i) subunit alpha-1 (Homo sapiens) (UniProt P63096); assay: qHTS Assay for Inhibitors of RGS12 GoLoco Motif Activity (Green Fluorophore) (AID 879; active means well fitted curve in the direction sought with a large enough effect; an effect the other way counts as inactive or inconclusive;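 further: 0% = labeled peptide with Gαi1 and full inhibition = labeled peptide alone without protein; negative values mean loss of peptide binding seen as reduced polarization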)
Guanine nucleotide-binding protein G(i) subunit alpha-1 (Homo sapiens), sequence (P63096 whole entry, looked up): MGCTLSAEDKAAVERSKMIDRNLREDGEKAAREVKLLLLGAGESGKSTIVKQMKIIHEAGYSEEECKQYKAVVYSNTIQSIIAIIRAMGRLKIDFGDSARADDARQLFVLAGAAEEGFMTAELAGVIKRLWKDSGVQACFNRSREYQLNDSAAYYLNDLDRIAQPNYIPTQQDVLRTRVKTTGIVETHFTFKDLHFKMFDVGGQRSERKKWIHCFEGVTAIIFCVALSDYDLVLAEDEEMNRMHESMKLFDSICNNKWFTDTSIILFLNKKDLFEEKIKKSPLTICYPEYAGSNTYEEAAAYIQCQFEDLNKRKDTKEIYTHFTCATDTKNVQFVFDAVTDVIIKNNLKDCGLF
Summary of the method: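 Fluorescence polarization assay: 50 nM Gαi1 with 10 nM FITC-labeled RGS12 GoLoco peptide in 10 mM Tris pH 7.5, 150 mM NaCl, 0.1 mM GDP, 0.05% NP40, 10 min at room temperature with compound.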

[9] = qHTS Assay for Identification of Small Molecule Agonists for Thrombopoietin (TPO) Signaling Pathway (AID 917; active means well fitted curve in the direction sought with a large enough effect; an effect the other way counts as inactive or inconclusive; further: on the % scale 0 is the no-effect control and ±100 the full control effect)
Summary of the method: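 We measured Glycoprotein IIb promoter–luciferase output in IL-3-starved Ba/F3 murine cells expressing the human TPO receptor after 24 hrs at 37 C with compounds and 26 pM TPO.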

[10] = target: Muscarinic acetylcholine receptor M1 (Rattus norvegicus) (UniProt P08482); assay: qHTS Assay for Antagonists of Acetylcholine Muscarinic M1 Receptor: Measurement of IP-One Response (AID 944; active means well fitted curve in the direction sought with a large enough effect; an effect the other way counts as inactive or inconclusive; further: nearly all actives have a fitted effect of over 75% in size)
Muscarinic acetylcholine receptor M1 (Rattus norvegicus), sequence (P08482 whole entry, looked up): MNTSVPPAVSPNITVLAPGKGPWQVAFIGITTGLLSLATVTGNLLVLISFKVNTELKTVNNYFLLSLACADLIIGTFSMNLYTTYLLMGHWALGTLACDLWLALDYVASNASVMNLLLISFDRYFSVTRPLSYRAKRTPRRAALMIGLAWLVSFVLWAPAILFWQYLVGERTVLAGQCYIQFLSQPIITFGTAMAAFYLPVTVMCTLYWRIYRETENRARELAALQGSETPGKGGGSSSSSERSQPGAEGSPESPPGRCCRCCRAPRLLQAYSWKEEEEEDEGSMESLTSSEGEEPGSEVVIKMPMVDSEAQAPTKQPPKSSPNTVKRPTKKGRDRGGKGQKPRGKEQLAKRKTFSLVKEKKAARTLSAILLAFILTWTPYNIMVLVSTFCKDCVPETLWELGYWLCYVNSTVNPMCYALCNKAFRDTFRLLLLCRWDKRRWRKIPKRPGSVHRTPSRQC
Summary of the method: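 M1-CHO (rat), 2000 cells/well, overnight recovery; cpd 10 min; carbachol EC80 (200 nM), 30 min, HEPES buffer + 50 mM LiCl pH 7.4; IP-One HTRF, Ex 337, Em 620/665 nm.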

[11] = target: Pyruvate kinase (Leishmania mexicana) (UniProt Q27686); assay: qHTS Validation Assay for Inhibitors of Leishmania Mexicana Pyruvate Kinase (AID 945; active means well fitted curve in the direction sought with a large enough effect; an effect the other way counts as inactive or inconclusive;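 further: 0% = DMSO only neutral control wells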)
Pyruvate kinase (Leishmania mexicana), sequence (Q27686 2-499 E452W): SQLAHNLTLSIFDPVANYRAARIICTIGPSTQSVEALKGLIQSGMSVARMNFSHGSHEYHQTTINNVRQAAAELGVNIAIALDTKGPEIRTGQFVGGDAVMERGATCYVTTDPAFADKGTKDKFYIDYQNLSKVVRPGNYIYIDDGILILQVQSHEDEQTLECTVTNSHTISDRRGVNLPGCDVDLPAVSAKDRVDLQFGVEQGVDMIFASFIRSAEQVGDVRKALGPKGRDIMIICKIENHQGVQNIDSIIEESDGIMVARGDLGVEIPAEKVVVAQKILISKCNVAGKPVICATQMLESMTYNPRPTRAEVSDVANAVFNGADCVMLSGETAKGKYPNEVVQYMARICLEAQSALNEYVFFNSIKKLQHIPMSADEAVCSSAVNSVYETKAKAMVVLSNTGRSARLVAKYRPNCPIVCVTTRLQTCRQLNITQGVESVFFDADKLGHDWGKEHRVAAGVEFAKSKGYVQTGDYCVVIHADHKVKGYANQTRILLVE
Summary of the method: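 Mutant LmPYK (E451W), 0.2 nM, plus 0.5 mM PEP and 0.1 mM ADP in 50 mM imidazole pH 7.2 containing 0.01% Tween 20 and 0.05% BSA. Incubated 1 h at room temperature; luminescence via PKLight, normalized to DMSO.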

[12] = target: Pyruvate kinase PKM (Homo sapiens) (UniProt P14618); assay: qHTS Assay for Activators of Human Muscle Pyruvate Kinase (AID 954; active means well fitted curve in the direction sought with a large enough effect, not every such curve was filed as active;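 further: 0% = uninhibited enzyme and -100% = no enzyme or full thiadiazolimine inhibition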)
Pyruvate kinase PKM (Homo sapiens), sequence (P14618 whole entry, looked up): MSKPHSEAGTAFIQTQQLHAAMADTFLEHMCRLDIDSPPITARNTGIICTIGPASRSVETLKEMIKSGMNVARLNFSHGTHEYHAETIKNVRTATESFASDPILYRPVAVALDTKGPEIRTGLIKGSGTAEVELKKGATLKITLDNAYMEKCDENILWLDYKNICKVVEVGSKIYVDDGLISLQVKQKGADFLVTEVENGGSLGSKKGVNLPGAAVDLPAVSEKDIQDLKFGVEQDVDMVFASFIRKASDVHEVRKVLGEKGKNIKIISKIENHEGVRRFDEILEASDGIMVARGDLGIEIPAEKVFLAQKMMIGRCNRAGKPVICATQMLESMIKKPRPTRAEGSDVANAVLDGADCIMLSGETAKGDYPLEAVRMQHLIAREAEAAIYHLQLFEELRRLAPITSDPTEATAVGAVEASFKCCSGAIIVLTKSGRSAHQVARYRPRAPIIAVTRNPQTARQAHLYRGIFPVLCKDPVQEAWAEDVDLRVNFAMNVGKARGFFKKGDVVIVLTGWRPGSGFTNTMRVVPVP
Summary of the method: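 Purified human PKM2 (0.1 nM) with 0.5 mM PEP (Km) and 0.1 mM ADP in 50 mM imidazole pH 7.2, KCl, MgCl2, 1 h at room temperature; ATP formed read by coupled luciferase luminescence. Normalized to no-enzyme/110 uM thiadiazolimine inhibition; 0.3 nM enzyme column for activation.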

[13] = target: Alpha-galactosidase A (Homo sapiens) (UniProt P06280); assay: Counterscreen for Glucocerebrosidase Inhibitors: qHTS Assay for Human alpha-Galactosidase at pH 4.5 (AID 992; active means well fitted curve in the direction sought with a large enough effect; an effect the other way counts as inactive or inconclusive; further: 0% is about no effect)
Alpha-galactosidase A (Homo sapiens), sequence (P06280 whole entry, looked up): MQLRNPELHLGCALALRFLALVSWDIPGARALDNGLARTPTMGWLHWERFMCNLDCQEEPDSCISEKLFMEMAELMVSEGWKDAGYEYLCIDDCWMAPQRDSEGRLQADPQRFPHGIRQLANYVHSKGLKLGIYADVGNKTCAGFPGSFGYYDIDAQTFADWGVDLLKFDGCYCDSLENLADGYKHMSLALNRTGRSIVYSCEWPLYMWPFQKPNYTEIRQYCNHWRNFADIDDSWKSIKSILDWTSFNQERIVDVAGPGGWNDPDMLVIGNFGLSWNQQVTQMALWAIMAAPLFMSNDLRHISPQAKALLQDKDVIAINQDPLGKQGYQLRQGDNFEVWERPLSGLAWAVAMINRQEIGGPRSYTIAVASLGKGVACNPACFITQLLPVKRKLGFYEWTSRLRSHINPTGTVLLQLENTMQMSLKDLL
Summary of the method: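 Human enzyme (2 nM) with 80 uM 4-methylumbelliferyl alpha-D-galactopyranoside in 50 mM citric acid, 0.005% Tween-20, pH 4.5, 20 min at room temperature. Compounds 0.7 nM–77 uM; fluorescence Ex 365/Em 440 after pH 10 stop; AC50 from Hill fits.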

[14] = target: alpha-glucosidase (Oryza sativa, rice) (UniProt Q653V4); assay: Counterscreen for Glucocerebrosidase Inhibitors: qHTS Assay for Rice alpha-Glucosidase at pH 5.0 (AID 997; active means well fitted curve in the direction sought with a large enough effect; an effect the other way counts as inactive or inconclusive;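 further: 0% = full activity with enzyme and -100% = basal without enzyme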)
Summary of the method: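 Rice alpha-glucosidase (4 nM final) with 400 uM 4-methylumbelliferyl-alpha-D-glucopyranoside in citrate buffer pH 5.0, 20 min at room temperature, stopped at pH 10; fluorescence 365/440 nm, compounds 0.7 nM–77 uM, AC50 from Hill fits.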

[15] = qHTS Assay for Identification of Small Molecule Antagonists for NFkB Signaling Pathway (AID 895; active means well fitted inhibition curve with a large enough effect in the signal ratio, with a control signal flat, not every such curve was filed as active; the % refers to the signal ratio; further: potency means the concentration at half of the fitted maximal effect)
Summary of the method: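 Beta-lactamase reporter read-out (460 and 530 nm emission ratio, 405 nm excitation, 2 hrs substrate loading RT) after 5 hr stimulation with 10 pM TNF alpha in compound-treated NFkB-bla ME-180 cells in low-serum medium.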

[16] = target: Cytochrome P450 3A4 (Homo sapiens) (UniProt P08684); assay: qHTS Assay for Activators of Cytochrome P450 3A4 (AID 885; active means well fitted curve in the direction sought with a large enough effect; an effect the other way counts as inactive or inconclusive; further: nearly all actives have a fitted effect of over 65% in size)
Cytochrome P450 3A4 (Homo sapiens), sequence (P08684 whole entry, looked up): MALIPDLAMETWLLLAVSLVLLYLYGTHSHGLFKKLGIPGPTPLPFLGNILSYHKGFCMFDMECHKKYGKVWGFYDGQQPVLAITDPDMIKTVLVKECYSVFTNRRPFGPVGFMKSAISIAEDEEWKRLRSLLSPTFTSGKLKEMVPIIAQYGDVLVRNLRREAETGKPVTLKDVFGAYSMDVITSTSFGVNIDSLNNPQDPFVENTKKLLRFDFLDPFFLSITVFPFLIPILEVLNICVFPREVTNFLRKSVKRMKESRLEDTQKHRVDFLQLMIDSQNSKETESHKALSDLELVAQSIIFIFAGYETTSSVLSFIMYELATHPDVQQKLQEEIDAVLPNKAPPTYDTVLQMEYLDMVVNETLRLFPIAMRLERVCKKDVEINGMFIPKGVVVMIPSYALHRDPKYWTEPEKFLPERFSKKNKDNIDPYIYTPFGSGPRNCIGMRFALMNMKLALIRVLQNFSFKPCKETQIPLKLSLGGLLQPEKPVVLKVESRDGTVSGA
Summary of the method: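 Human CYP3A4 (20 nM) with Luciferin-PPXE at 25 uM (its KM) in 200 mM KPO4; 10 min compound preincubation, then NADPH regeneration and 60 min reaction at RT. Luciferin read by luminescence; normalized to 57 uM ketoconazole full inhibition.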

CCCOc1ccc(Cn2c(O)cc(=O)[nH]c2=O)cc1
inactive: activity change, negative = inhibition [1] -5.5% | activity change, negative = inhibition [2] 7.39% | activity, negative = inhibition [3] -0.906% | Potency [4] > 20.6 µM

Cc1cc(N2CCCCC2)nc2ccc(Cc3ccc4nc(N5CCCCC5)cc(C)c4c3)cc12
inactive: activity change, negative = inhibition [1] -0.0465% [at 7.69 µM] | activity change, negative = inhibition [2] -1.68% [at 7.69 µM] | activity, negative = inhibition [3] 8.27% [at 7.69 µM] | Potency [4] > 46 µM | Potency [5] > 9.22 µM | activity change, negative = inhibition [6] 13.5% [at 11.4 µM]

c1ccc(OCc2nn3c(C4CCCCC4)nnc3s2)cc1
inactive: activity change, negative = inhibition [1] -8.37% | activity change, negative = inhibition [2] 0.0415% | activity, negative = inhibition [3] 8.07% | Potency [4] > 20.6 µM

CC(=O)O[C@@H]1C[C@]2(C)[C@H](C[C@@H](O)[C@H]3[C@@]4(C)CC[C@@H](O)[C@@H](C)[C@@H]4CC[C@@]32C)/C1=C(\CCC=C(C)C)C(=O)O
inactive: activity change, negative = inhibition [1] -14.6% [at 38 µM] | activity change, negative = inhibition [2] -0.766% [at 38 µM] | activity, negative = inhibition [3] 11.2% [at 38 µM] | Potency [4] > 46 µM | Potency [5] > 46 µM | Potency [6] | Potency [7] | outcome [8] | Potency [9] | Potency [10] | Potency [11] | outcome [12] | outcome [13] | outcome [14]

COc1cccc(OC)c1OCCNC[C@@H]1CSc2ccccc2O1
inactive: activity change, negative = inhibition [1] 18% [at 38 µM] | activity change, negative = inhibition [2] -12.7% [at 38 µM] | activity, negative = inhibition [3] -23.8% [at 38 µM] | Potency [4] > 46 µM | Potency [5] > 46 µM | Potency [6] | Potency [7] | outcome [8] | Potency [15] | Potency [9] | Potency [11] | outcome [12] | outcome [13]

O=C1c2c(O)cc(O)cc2O[C@@H](c2ccc(O)c(O)c2)[C@H]1O
active: Potency [15] 1.58 µM
inactive: activity change, negative = inhibition [1] -14.3% [at 38 µM] | activity change, negative = inhibition [2] 13.3% [at 38 µM] | activity, negative = inhibition [3] -8.15% [at 38 µM] | Potency [4] > 46 µM | Potency [5] > 46 µM | Potency [6] | Potency [7] | outcome [8] | Potency [16] | Potency [9] | Potency [11] | outcome [12] | outcome [13] | outcome [14]
